Screening data as filed in PubChem.
RAM inhibit – yeast RAM network inhibition | S. cerevisiae dse1pr::URA3 reporter, 5-FOA growth OD615, 2 d; analog-sensitive cbk1-as2 kinase mutant strain | inhibition, % at 50 µM | 190,000 tested, 1.8% active;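 active = inhibition above a set limit, 3 SD over mean compound inhibition, cut at about 8.4% in these data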;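 also: 0% = DMSO-only wells with no growth and 100% = 10 µM 1-NA-PP1 full growth; inhibition rescues growth on 5-FOA so higher OD means more RAM inhibition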
WT yeast gro inh – growth inhibition of WT yeast, mitochondrial fusion screen. 190,000 tested, 2.1% active. inhibition, % at 10 µM. mitochondrial fusion phenotypic screen, WT strain; in the data active = inhibition above about 58%; tested in S. cerevisiae
CHOP inhibitor – CHOP inhibition in unfolded protein response. inhibition, % at 10 µM. 220,000 tested, 3.8% active. CHO-K1 CHOP-promoter luciferase, tunicamycin-induced, 15-18 h. AID 2732;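 active = compounds that reduced the stress-induced luciferase reporter signal by more than about 70% of percent inhibition, limit read from the data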;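 also: 0% = tunicamycin plus vehicle and 100% = wells without tunicamycin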
L major viab – Leishmania major promastigote growth inhibition | Leishmania major promastigotes, resazurin fluorescence viability | inhibition, % at 10 µM | 200,000 tested, 9% active | AID 1063; in the data active = inhibition above about 50%;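 also: promastigotes grown with compound for 44 hours at 28 °C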
The depositor's hits bear a star; · = no result given. Sampled rows, rich in hits. Any-hit rate of the full collection: about 13%.

SMILES	RAM inhibit	WT yeast gro inh	CHOP inhibitor	L major viab
COc1nc(Nc2ccc([N+](=O)[O-])cc2)nc(NC2CCCCC2)n1	0	88*	82*	89*
OC(COCc1ccccc1)CN1CCN(c2ccccc2F)CC1 (stereo unspecified)	1	-19	33	52*
COc1cc(C(=O)Nc2cccc(-c3nc4cc(C)ccc4o3)c2)cc(OC)c1OC	8.7*	9	75*	-1
CC1CCC(C(C)C)C(OCC(O)CN2CCCC(C)C2)C1 (stereo unspecified)	0	19	21	92*
C#C[C@]1(O)CC[C@H]2[C@@H]3CCc4cc(OC5CCCC5)ccc4[C@H]3CC[C@@]21C	·	96*	43	·
CCC(C)NCCCCOc1cc(C)cc(C(C)C)c1 (stereo unspecified)	1	13	12	91*
COc1cc(C(=O)N/N=C2\CCS(=O)(=O)c3ccc(F)cc32)cc(OC)c1OC	2	-8	73*	0
Cc1ccc(OCCn2cc(C(=O)O)c3ccccc32)cc1	0	-12	-23	-1
CCN1CCN(CC(O)COCc2cc(OC)c(OC)c(OC)c2)CC1 (stereo unspecified)	0	-1	0	-3
Cc1nn(C)c(C)c1S(=O)(=O)N1CCCC(C(=O)NCCc2ccc(Cl)cc2)C1 (stereo unspecified)	3	-4	5	-10
CCc1cccc(NC(=O)Cn2c(-c3ccccc3)cc(C(C)=O)c2C)c1	5	-9	11	-1
O=C(Nc1ccc(Cl)c(Cl)c1)N1N=CCC1c1ccccc1 (stereo unspecified)	3	68	38	19
CC(/C=N/NC(=O)c1cc(-c2ccc(Cl)cc2)nc2ccccc12)=C\c1ccco1	3	23	-32	62*
CCOc1ccc(C(=O)NCC(c2cccs2)N(C)C)cc1OCC (stereo unspecified)	2	2	11	2
OC(COc1ccc2ccccc2c1)Cn1ccnc1 (stereo unspecified)	0	-1	11	98*
CCOC(=O)C1=C(C)NC2=C(C(=O)c3ccccc32)C1c1cccnc1 (stereo unspecified)	1	9	36	82*
Cc1cccc(C)c1NCc1nnc(SCC(=O)Nc2nc(-c3ccccc3)cs2)n1-c1ccccc1	6	-8	58	-5
O=C(NCCC1=CCCCC1)C1CCN(C(=O)c2ccc(Br)cc2)CC1	0	-1	8	-1
CCOc1ccc(NC(=O)c2sc(NC(C)=O)c(C(=O)OC)c2C)cc1	2	3	73*	-4
Cc1ccccc1[C@@H]1C(C#N)=C(N)S[C@H]1C(=O)c1ccccc1	2	39	46	9
CC(=O)C1=C(C)NC(=O)NC1c1ccc(Cl)cc1 (stereo unspecified)	0	3	-1	17
O=[N+]([O-])c1ccc(C(=S)N2CCC(Cc3ccccc3)CC2)cc1	5	24	33	-5
O=C(NCCCN1CCOCC1)c1cc(-c2ccc(Br)cc2)on1	0	24	5	94*
N#C/C(=C\c1c(Cl)cccc1Cl)c1nc2ccccc2o1	2	27	13	-7
CSCC[C@H](NC(=O)C1CCN(S(=O)(=O)c2ccc(C)cc2)CC1)C(=O)NC1CCS(=O)(=O)C1 (stereo partly specified)	0	-7	-29	-4
SMILES	RAM inhibit	WT yeast gro inh	CHOP inhibitor	L major viab
COc1ccc(CNC(=O)c2cc(-c3cc(C)cc(C)c3O)n[nH]2)cc1	·	·	-6	·
COc1ccc(N=Nc2ccc(O)c3ncccc23)cc1	·	·	61	·
C/C(=N\NC(=O)c1c(Br)cnn1C)c1ccc(NC(=O)c2ccc(F)cc2)cc1	5	0	8	-3
O=C(NCc1ccccn1)C(=O)NCC(c1ccco1)N1CCN(c2ccc(F)cc2)CC1 (stereo unspecified)	2	-8	6	-7
N#CC(C#N)=C1C(=O)N(CCN2CCOCC2)c2ccccc21	·	·	-62	·
C=CCn1c(=NC(=O)c2sc3ccccc3c2Cl)sc2cc(S(N)(=O)=O)ccc21	7	-6	82*	-7
Cc1cc(C(=O)COC(=O)c2ccc([N+](=O)[O-])o2)c(C)n1CC1CCCO1 (stereo unspecified)	0	43	-11	82*
O=C(CNS(=O)(=O)c1ccc(F)cc1)N1CCN(c2ccccc2)CC1	-1	-16	80*	-4
CC1CCN(c2nc3c(c(=O)n(C)c(=O)n3C)n2CCSc2nc3ccccc3s2)CC1	3	23	76*	35
O=C(CC12CC3CC(CC(C3)C1)C2)N/N=C/c1ccncc1	1	4	-16	68*
Cc1ccc(S(=O)(=O)Oc2ccc(/C=N/NC(=O)c3cccnc3)cc2)cc1	4	-1	-2	-8
CCC(c1nnnn1Cc1ccccc1)N1CCN(c2ccccc2)CC1 (stereo unspecified)	0	9	-4	38
CC(C)N1CCC(NC(=O)Nc2ccc3c(c2)OCO3)CC1	0	-14	-41	-9
CNCCCOc1ccc(Cl)cc1C(C)(C)C	0	29	-29	99*
Cc1cc(=O)oc2cc(OCC(=O)OCC(=O)NCCc3ccccc3)ccc12	9.2*	-4	0	-5
CC(=O)c1cc(-c2ccccc2)n(CCC(=O)NC2CCCCC2)c1C	1	-4	-7	83*
COc1ccc(C)cc1NC(=S)NNC(=O)c1c(Br)cnn1C	2	4	0	-10
C(=C\c1ccccc1)/CSc1nnc(-c2ccccc2)n1Cc1ccco1	4	5	·	85*
CCCN(CC(=O)Nc1ccc(F)c(F)c1F)CC(=O)Nc1c(Cl)cccc1Cl	0	-2	7	9
CN(Cc1ccccc1)C(=O)c1ccccc1Br	0	-6	30	-9
O=C(Nc1cccc(S(=O)(=O)Nc2ccccc2Cl)c1)c1ccc(Cl)nc1	4	16	66	19
CCOC(=O)c1sc2nc(CSc3ccccc3)nc(N3CCCN(C)CC3)c2c1C	0	93*	60	100*
O=C(c1cccnc1)N(Cc1ccccc1)c1ccccc1	2	15	-14	2
CC1=NN(c2ccccc2)C(=O)C1N=Nc1ccc(S(N)(=O)=O)cc1 (stereo unspecified)	·	·	7	·
OCCC1CN(CC#Cc2ccccc2)CCN1C1CCCC1 (stereo unspecified)	2	-1	8	23
SMILES	RAM inhibit	WT yeast gro inh	CHOP inhibitor	L major viab
Cc1cc(Cl)ccc1OCC(=O)Nc1nc(-c2cccs2)cs1	6	60*	-12	5
COc1ccccc1NC(=S)N1CCN(Cc2ccc3c(c2)OCO3)CC1	1	16	30	96*
Cc1c(C(=O)C(=O)N2CC=C(c3ccccc3)CC2)c2ccccc2n1C	2	13	-13	0
O=C(CN1CCN(Cc2ccc3c(c2)OCO3)CC1)Nc1ccc(F)cc1	2	17	2	97*
O=C(CC1CCCCC1)c1c(O)c2ccccc2oc1=O	9.6*	39	44	-3
Cc1cc([N+](=O)[O-])nn1CCCC(=O)Nc1c(C)n(C)n(-c2ccccc2)c1=O	1	13	16	-4
